Test results published in PubChem BioAssay (Tox21).
Inconclusive results are not listed. Calls of active or inactive are those of the source. Calls come from the whole dose curve; as a rule, active = well fitted curve in the direction sought with a large enough effect in the repeat runs; inconclusive = weak or mixed curves; inactive = no such curve, though single readings can be large; an effect the other way counts as inactive or inconclusive.

How the values were obtained:
[1] = Caspase-3/7 induction in HepG2 cells by small molecules, qHTS assay (AID 1346978); note: nearly all actives have a fitted effect of over 15% in size
Method in brief: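 Caspase-3/7 induction was measured by Caspase-Glo 3/7 luminescence (30 min, room temperature) after a 17 hr compound exposure of wild-type HepG2 cells seeded at 2,000 per well and pre-incubated 5 hr.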

[2] = Caspase-3/7 induction in CHO-K1 cells by small molecules, qHTS cell viability counter screen (AID 1346979); note: nearly all actives have a fitted effect of over 35% in size
Method in brief: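 Multiplexed with Caspase-Glo 3/7 in CHO-K1 cells, this counter screen added CellTiter-Fluor after 16hr of compound exposure and recorded fluorescence 1hr later.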

[3] = Caspase-3/7 induction in CHO-K1 cells by small molecules, qHTS assay (AID 1346980); note: nearly all actives have a fitted effect of over 15% in size
Method in brief: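 Luminescent Caspase-Glo 3/7 read (30min, room temperature) quantified apoptosis induction. Cells were wild-type CHO-K1, treated with compound for 17hr at 37 C and 5% CO2.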

[4] = Caspase-3/7 induction in HepG2 cells by small molecules, qHTS cell viability counter screen (AID 1346981); note: series mostly up to about 92 µM; nearly all actives have a fitted effect of over 30% in size
Method in brief: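 HepG2, WT, 2,000 cells/well; 5 hr pre-incubation 37 C/5% CO2; compound pin-transferred from DMSO; 16 hr exposure; CellTiter-Fluor, 1 hr; fluorescence read.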

[5] = biological target: Nuclear receptor subfamily 1 group I member 2 (Homo sapiens) (UniProt O75469); test: Human pregnane X receptor (PXR) small molecule agonists, qHTS assay (AID 1346982); note: nearly all actives have a fitted effect of over 35% in size; note: potency is the fitted concentration of half-maximal effect
Method in brief: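 Luciferase signal from ONE-Glo (30 min, room temperature) measured activation of hPXR-driven CYP3A4 reporter expression in PXR-Luc HepG2 cells treated with compounds for 24 hr at 37 C.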

[6] = biological target: Cytochrome P450 2C19 (Homo sapiens) (UniProt P33261); test: Cytochrome P450 Family 2 Subfamily C Member 19 (CYP2C19) small molecule antagonists: luciferase reporter qHTS assay (AID 1671197); note: nearly all actives have a fitted effect of over 65% in size; note: potency is the fitted concentration of half-maximal effect; for activity change, negative = inhibition: series mostly up to about 120 µM
Method in brief: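 Enzyme-substrate mix with proluciferin substrate (P450-Glo CYP2C19 system) preincubated with compounds 10 min at room temperature; NADPH regeneration solution added, 37C for 1 h; detection reagent stops reaction, luminescence read after 20 min. Ketoconazole positive control.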

[7] = biological target: Cytochrome P450 2C9 (Homo sapiens) (UniProt P11712); test: Cytochrome P450 Family 2 Subfamily C Member 9 (CYP2C9) small molecule antagonists: luciferase reporter qHTS assay (AID 1671198); note: nearly all actives have a fitted effect of over 50% in size; note: potency is the fitted concentration of half-maximal effect; for activity change, negative = inhibition: series mostly up to about 120 µM
Method in brief: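 Enzyme-substrate mix preincubated with compound 10 min at room temperature; reaction started with NADPH regeneration solution, 1 h 37C. Luminescent luciferin product read after 20 min detection reagent.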

[8] = biological target: Cytochrome P450 1A2 (Homo sapiens) (UniProt P05177); test: Cytochrome P450 Family 1 Subfamily A Member 2 (CYP1A2) small molecule antagonists: luciferase reporter qHTS assay (AID 1671199); note: nearly all actives have a fitted effect of over 50% in size; note: potency is the fitted concentration of half-maximal effect; for activity change, negative = inhibition: series mostly up to about 120 µM
Method in brief: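 P450-Glo CYP1A2, 1536-well qHTS: enzyme/proluciferin substrate + cpd (DMSO), 10 min RT; NADPH regen, 1 h RT; detection reagent, 20 min; luminescence, RLU.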

[9] = biological target: Voltage-gated inwardly rectifying potassium channel KCNH2 (Homo sapiens) (UniProt Q12809); test: Human Ether-a-go-go-Related Gene (hERG) channel small molecule antagonists: fluorescence cell-based qHTS assay (AID 1671200); note: nearly all actives have a fitted effect of over 50% in size; note: potency is the fitted concentration of half-maximal effect;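 for activity change, negative = inhibition: hERG-expressing U2OS cells given a thallium stimulus after FluxOR II dye loading; series mostly up to about 77 µM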
Method in brief: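 Cell line hERG-U2OS; dye FluxOR II, 1 h RT dark; Tl+ stimulus; ex 480/em 540 nm, read each second for 2 min.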

[10] = biological target: Cytochrome P450 3A4 (Homo sapiens) (UniProt P08684); test: Cytochrome P450 Family 3 Subfamily A Member 4 (CYP3A4) small molecule antagonists: luciferase reporter qHTS assay (AID 1671201); note: nearly all actives have a fitted effect of over 50% in size; note: potency is the fitted concentration of half-maximal effect; for activity change, negative = inhibition: series mostly up to about 120 µM
Method in brief: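 Room-temperature assay throughout: 10 min compound–enzyme/substrate preincubation, 1 h reaction after NADPH regeneration solution, 20 min detection. Luciferin formed from proluciferin substrate is quantified by luminescence.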

[11] = Human pregnane X receptor (PXR) small molecule agonists, qHTS cell viability counter screen (AID 1346977); note: nearly all actives have a fitted effect of over 50% in size
Method in brief: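 After a 5hr pre-incubation, PXR-Luc HepG2 cells received compounds plus positive control in DMSO and were kept 24hr at 37C. Cell viability was quantified by fluorescence from CellTiter-Fluor added for the final hour.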

[12] = biological target: Cytochrome P450 2D6 (Homo sapiens) (UniProt P10635); test: Cytochrome P450 Family 2 Subfamily D Member 6 (CYP2D6) small molecule antagonists: luciferase reporter qHTS assay (AID 1671196); note: nearly all actives have a fitted effect of over 50% in size; note: potency is the fitted concentration of half-maximal effect; for activity change, negative = inhibition: series mostly up to about 120 µM
Method in brief: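 Read-out is luminescence from luciferin formed by CYP2D6 turnover of a proluciferin substrate, recorded as relative luminescence units. Reactions ran 1 h at room temperature after NADPH regeneration solution was added.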

[13] = biological target: Nuclear receptor subfamily 1 group I member 2 (Rattus norvegicus) (UniProt Q9R1A7); test: Rat pregnane X receptor (rPXR) activation by small molecules, qHTS assay (AID 1346983); settings: rPXR luciferase reporter cells, One-Glo luminescence, 24 h; max activation: stronger effect = higher value; note: nearly all actives have a fitted effect of over 20% in size; note: potency is the fitted concentration of half-maximal effect
Method in brief: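 Luminescent readout (One-Glo luciferase, 30 min room temperature) followed 24 hr compound treatment at 37 C of rPXR cells plated 2,000 per well and preincubated 5hr; qHTS format with compounds delivered in DMSO.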

[14] = biological target: Nuclear receptor subfamily 1 group I member 2 (Homo sapiens) (UniProt O75469); test: CYP3A4 induction through human pregnane X receptor (PXR) by small molecules, qHTS assay (AID 1346984); note: nearly all actives have a fitted effect of over 40% in size; note: potency is the fitted concentration of half-maximal effect
Method in brief: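 Luminescence readout: luciferase signal after One-Glo (30 min, room temperature), following 3 h at 37C with 3uM final Luciferin-IPA P450 substrate. Cells were DPX-2 (HepG2, PXR/CYP3A4-luc co-transfected) dosed for 24 h.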

[15] = biological target: Nuclear receptor subfamily 1 group I member 2 (Homo sapiens) (UniProt O75469); test: Human pregnane X receptor (PXR) activation by small molecules, qHTS assay (AID 1346985); note: nearly all actives have a fitted effect of over 40% in size; note: potency is the fitted concentration of half-maximal effect
Method in brief: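 DPX-2 cells (HepG2 co-transfected with a PXR response element and a CYP3A4-promoter luciferase construct) were seeded at 2,000 per well, rested 5 hr at 37C, then exposed to DMSO-dissolved compounds for 24 hr. Activation was read as luciferase luminescence.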
% is set by controls: 0 for no effect and ±100 for the full control effect.

Sequence of Cytochrome P450 2C9 (Homo sapiens) (P11712 whole entry, looked up): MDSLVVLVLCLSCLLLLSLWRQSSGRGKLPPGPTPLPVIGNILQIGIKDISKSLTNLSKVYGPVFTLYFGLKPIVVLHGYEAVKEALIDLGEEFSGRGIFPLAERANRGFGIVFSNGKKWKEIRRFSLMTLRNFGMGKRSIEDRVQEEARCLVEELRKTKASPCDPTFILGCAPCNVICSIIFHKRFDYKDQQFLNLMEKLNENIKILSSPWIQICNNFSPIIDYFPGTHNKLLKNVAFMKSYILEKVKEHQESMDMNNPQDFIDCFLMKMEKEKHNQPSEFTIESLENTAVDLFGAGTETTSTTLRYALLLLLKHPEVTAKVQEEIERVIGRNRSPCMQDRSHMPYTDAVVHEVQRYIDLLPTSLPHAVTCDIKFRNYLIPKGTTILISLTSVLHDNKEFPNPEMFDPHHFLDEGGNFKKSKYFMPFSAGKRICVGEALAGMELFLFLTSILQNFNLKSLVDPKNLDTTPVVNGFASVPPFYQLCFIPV
Sequence of Cytochrome P450 2C19 (Homo sapiens) (P33261 whole entry, looked up): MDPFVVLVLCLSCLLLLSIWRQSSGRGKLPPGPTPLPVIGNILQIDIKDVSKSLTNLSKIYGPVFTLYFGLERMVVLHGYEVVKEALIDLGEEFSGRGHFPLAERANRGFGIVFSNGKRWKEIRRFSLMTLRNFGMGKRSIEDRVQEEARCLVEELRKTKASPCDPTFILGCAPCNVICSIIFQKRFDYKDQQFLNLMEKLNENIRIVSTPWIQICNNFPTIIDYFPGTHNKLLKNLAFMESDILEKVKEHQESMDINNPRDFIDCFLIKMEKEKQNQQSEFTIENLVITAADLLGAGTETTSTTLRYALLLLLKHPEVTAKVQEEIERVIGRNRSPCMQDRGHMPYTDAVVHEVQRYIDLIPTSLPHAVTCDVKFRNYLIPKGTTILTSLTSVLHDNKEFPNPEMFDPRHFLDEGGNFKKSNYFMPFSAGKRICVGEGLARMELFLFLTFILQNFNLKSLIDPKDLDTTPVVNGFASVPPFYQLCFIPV
Sequence of Voltage-gated inwardly rectifying potassium channel KCNH2 (Homo sapiens) (Q12809 whole entry, looked up): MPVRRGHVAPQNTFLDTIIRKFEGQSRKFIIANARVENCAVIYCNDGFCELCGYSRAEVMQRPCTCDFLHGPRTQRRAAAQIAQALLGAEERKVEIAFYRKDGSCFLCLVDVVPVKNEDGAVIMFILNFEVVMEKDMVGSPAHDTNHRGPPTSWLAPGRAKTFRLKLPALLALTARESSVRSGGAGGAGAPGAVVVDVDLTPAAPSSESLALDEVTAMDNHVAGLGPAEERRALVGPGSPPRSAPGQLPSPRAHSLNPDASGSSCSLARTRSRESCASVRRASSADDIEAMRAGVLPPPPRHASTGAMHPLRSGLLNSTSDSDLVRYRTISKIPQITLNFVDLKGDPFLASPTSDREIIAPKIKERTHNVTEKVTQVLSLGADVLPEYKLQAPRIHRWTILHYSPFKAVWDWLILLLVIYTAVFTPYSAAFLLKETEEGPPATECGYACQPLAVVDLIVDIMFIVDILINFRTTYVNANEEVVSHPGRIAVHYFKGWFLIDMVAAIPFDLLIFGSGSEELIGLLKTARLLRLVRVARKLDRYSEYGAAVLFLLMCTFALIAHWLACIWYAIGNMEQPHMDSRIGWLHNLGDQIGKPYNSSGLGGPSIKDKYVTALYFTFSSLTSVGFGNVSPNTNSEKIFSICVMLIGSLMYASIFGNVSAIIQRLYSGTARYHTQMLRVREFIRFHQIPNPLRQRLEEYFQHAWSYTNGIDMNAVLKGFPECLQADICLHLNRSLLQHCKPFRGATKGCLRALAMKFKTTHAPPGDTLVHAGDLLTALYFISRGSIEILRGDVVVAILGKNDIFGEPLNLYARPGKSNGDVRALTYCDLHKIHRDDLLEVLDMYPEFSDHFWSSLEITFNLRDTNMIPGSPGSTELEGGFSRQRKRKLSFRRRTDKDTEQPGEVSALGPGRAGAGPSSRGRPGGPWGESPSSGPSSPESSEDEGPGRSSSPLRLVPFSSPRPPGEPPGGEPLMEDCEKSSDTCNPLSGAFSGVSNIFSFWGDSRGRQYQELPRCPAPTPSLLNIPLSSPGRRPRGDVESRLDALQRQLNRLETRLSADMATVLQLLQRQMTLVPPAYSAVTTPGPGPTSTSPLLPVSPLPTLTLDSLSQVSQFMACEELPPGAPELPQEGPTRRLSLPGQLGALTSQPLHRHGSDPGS
Sequence of Cytochrome P450 2D6 (Homo sapiens) (P10635 whole entry, looked up): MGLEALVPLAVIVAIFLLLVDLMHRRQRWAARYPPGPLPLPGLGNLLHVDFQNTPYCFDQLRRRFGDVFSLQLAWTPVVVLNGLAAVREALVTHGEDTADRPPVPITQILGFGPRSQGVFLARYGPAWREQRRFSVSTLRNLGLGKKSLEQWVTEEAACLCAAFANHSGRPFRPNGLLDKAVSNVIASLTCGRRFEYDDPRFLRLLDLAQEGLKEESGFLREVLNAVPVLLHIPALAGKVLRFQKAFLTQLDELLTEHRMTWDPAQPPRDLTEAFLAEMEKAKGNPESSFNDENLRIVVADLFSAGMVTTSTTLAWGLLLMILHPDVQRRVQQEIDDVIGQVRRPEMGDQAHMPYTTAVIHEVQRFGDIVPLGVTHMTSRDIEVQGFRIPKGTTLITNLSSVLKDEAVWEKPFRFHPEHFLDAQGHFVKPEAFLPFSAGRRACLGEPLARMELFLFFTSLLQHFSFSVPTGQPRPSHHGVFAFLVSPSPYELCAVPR
Sequence of Nuclear receptor subfamily 1 group I member 2 (Homo sapiens) (O75469 whole entry, looked up): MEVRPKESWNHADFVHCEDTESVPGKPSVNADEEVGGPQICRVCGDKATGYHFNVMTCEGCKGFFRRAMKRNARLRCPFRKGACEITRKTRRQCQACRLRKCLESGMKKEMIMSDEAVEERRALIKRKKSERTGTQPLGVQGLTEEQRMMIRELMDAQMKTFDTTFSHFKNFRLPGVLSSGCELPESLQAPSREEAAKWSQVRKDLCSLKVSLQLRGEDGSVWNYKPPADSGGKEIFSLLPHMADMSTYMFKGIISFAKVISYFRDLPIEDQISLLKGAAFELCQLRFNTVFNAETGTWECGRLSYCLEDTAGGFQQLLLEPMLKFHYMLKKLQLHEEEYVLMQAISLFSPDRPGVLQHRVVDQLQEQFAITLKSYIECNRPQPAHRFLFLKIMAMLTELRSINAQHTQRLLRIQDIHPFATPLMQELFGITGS
Sequence of Cytochrome P450 3A4 (Homo sapiens) (P08684 whole entry, looked up): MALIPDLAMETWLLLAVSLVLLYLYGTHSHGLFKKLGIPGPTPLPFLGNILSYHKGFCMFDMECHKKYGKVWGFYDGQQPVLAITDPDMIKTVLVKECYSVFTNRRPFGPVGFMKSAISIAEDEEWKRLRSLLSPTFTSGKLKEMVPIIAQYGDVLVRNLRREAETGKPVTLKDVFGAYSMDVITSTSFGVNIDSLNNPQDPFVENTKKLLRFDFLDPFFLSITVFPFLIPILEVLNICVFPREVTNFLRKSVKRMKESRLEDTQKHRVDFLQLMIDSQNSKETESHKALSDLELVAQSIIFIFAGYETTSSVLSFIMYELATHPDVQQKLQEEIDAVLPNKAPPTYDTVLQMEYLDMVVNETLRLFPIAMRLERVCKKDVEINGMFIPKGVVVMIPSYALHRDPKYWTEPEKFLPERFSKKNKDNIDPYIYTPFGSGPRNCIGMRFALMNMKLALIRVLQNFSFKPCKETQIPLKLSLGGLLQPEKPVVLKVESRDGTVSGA
Sequence of Nuclear receptor subfamily 1 group I member 2 (Rattus norvegicus) (Q9R1A7 whole entry, looked up): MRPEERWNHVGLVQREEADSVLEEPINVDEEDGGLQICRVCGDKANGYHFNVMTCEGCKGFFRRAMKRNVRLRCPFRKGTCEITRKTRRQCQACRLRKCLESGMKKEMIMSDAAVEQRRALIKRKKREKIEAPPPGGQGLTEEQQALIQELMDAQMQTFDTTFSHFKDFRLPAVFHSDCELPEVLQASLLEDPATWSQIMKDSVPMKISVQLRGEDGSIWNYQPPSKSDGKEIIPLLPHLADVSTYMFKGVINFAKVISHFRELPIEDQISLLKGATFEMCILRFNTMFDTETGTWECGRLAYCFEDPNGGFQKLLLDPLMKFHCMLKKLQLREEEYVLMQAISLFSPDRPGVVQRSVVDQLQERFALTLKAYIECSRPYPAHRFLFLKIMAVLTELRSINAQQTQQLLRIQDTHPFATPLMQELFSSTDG
Sequence of Cytochrome P450 1A2 (Homo sapiens) (P05177 whole entry, looked up): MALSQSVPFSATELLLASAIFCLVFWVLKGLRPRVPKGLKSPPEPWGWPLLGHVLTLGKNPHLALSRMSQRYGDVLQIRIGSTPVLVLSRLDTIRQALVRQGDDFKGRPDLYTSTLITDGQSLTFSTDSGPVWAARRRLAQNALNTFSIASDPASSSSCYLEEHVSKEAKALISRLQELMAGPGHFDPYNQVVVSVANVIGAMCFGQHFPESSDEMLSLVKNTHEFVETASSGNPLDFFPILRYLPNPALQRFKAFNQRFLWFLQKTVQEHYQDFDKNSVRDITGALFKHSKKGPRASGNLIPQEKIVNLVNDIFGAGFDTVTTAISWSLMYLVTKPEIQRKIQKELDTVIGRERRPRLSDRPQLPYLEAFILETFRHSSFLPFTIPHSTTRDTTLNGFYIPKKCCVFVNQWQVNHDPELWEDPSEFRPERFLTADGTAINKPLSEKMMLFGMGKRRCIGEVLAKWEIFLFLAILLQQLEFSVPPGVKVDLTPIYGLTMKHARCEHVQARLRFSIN

O=C1CCCc2ccccc21
inactive: Potency [1] | Potency [2] | outcome [3] | Potency [4] | Potency [6] | Potency [7] | Potency [9] | Potency [10]
active: Potency [5] 39 µM | Potency [8] 36 µM

Nc1cccc(S(=O)(=O)O)c1
active: Potency [12] 71.2 µM
inactive: Potency [11] | Potency [1] | Potency [2] | outcome [3] | Potency [4] | Potency [5] | Potency [6] | Potency [10]

Cc1c[nH]c(=S)[nH]c1=O
inactive: Potency [1] | Potency [2] | outcome [3] | Potency [4] | Potency [5] | Potency [9] | Potency [10]
active: Potency [6] 79.9 µM | Potency [8] 63.5 µM

Cc1cccc(C)c1NC(=O)CN1CCCCCC1
inactive: Potency [11] | Potency [1] | Potency [2] | Potency [4] | max activation [13] -0.265% | Potency [15] | Potency [7] | Potency [10]
active: Potency [5] 11.9 µM | Potency [14] 14.1 µM | Potency [12] 12.3 µM

CCCCCCCCCCCCOCCOS(=O)(=O)O
inactive: Potency [1] | outcome [3] | Potency [4] | Potency [10]
active: Potency [6] 79.6 µM | Potency [7] 71 µM

Cn1cnc2c(F)c(Nc3ccc(Br)cc3Cl)c(C(=O)NOCCO)cc21
inactive: Potency [2] | outcome [3] | Potency [4] | Potency [5] | Potency [12] | Potency [9]
active: Potency [6] 8.71 µM | Potency [7] 13.8 µM

CCN(CC)C(=O)N(CC)CC
inactive: Potency [1] | Potency [2] | outcome [3] | Potency [4] | Potency [5] | Potency [12] | Potency [7] | Potency [9] | Potency [10]

CCOc1ccccc1N
active: Potency [12] 3.53 µM | Potency [6] 22.3 µM | Potency [7] 31.5 µM | Potency [8] 19.9 µM | Potency [9] 21.7 µM | Potency [10] 15.8 µM
inactive: Potency [2] | outcome [3] | Potency [4] | Potency [5]

CC1(C)O[C@@H]2C[C@H]3[C@@H]4CCC5=CC(=O)CC[C@]5(C)[C@@]4(F)[C@@H](O)C[C@]3(C)[C@]2(C(=O)CCl)O1
inactive: Potency [11] | Potency [2] | Potency [8] | Potency [9]
active: Potency [5] 9.44 µM | Potency [13] 1 µM | Potency [15] 5.01 µM | Potency [6] 34.7 µM | Potency [7] 15.5 µM

Cc1ccc(C(C)C)cc1O
inactive: Potency [11] | Potency [1] | Potency [2] | Potency [4] | Potency [5] | Potency [12] | Potency [9]
active: Potency [6] 1.78 µM | Potency [7] 15.9 µM | Potency [8] 22.4 µM

COC(=O)c1ccc2cc(C(=O)OC)ccc2c1
inactive: caspase activation [1] -5.84% [at 19 µM] | activity change, negative = cytotoxicity [2] 6.59% [at 19 µM] | caspase-3/7 activation [3] -2.42% [at 19 µM] | activity change, negative = cytotoxicity [4] -0.603% [at 19 µM] | activation [5] 19.9% [at 19 µM] | activity change, negative = inhibition [12] -8.11% [at 23.6 µM] | Potency [7] | activity change, negative = inhibition [9] 9.84% [at 15.8 µM] | activity change, negative = inhibition [10] 16.2% [at 23.6 µM]

CCN(CC)CCOc1ccc(Cc2ccccc2)cc1
active: Potency [5] 23.7 µM | Potency [14] 11.2 µM | Potency [15] 4.47 µM | Potency [12] 9.77 µM | Potency [6] 0.55 µM | Potency [9] 7.56 µM
inactive: Potency [1] | Potency [2] | outcome [3] | Potency [4] | max activation [13] -17.9% | Potency [7] | Potency [8] | Potency [10]

CCc1cc2cc(OC)c(OC)cc2c(Cc2ccccc2)n1
inactive: Potency [11] | Potency [1] | outcome [3]
active: Potency [5] 13.3 µM | Potency [6] 17.4 µM | Potency [7] 15.5 µM

O=C(O)[C@@H]1CSCN1
inactive: Potency [1] | Potency [2] | outcome [3] | Potency [4] | Potency [5] | max activation [13] 0.44% | Potency [14] | Potency [15] | Potency [6] | Potency [7] | Potency [8] | Potency [9] | Potency [10]

CC(C)C[C@H](NC(=O)OCC1c2ccccc2-c2ccccc21)C(=O)O
inactive: Potency [1] | Potency [2] | outcome [3] | Potency [4] | Potency [9]

CCCCCCCCCCCCCCCCOP(=O)([O-])OCC[N+](C)(C)C
inactive: Potency [11] | Potency [2] | outcome [3] | Potency [4] | Potency [5] | max activation [13] 0.239% | Potency [14] | Potency [15] | Potency [6] | Potency [7] | Potency [9] | Potency [10]
